Reference: PubChem BioAssay AID504773 (Broad Institute, 2011)
Entries with a potency or affinity are not part of this list. A number with no mark means an inactive call.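 The calls were made as follows: active = polarization signal falls with dose and the fitted half-maximal concentration is at or below ten times the sample's top valid dose; inconclusive = flat curve at 30 to 70% inhibition, or poor fit; inactive = signal rises, flat within 30%, or potency beyond limit.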

Biological target: Golgi-associated PDZ and coiled-coil motif-containing protein (Homo sapiens) (UniProt Q9HD26)
Test: CAL PDZ peptide-binding inhibitors, dose response, biochemical, fluorescence polarization, Cerulean-tagged CAL PDZ, cherry-picks (AID 504773);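 also: 0% = DMSO neutral wells and -100% = excess unlabeled competitor peptide wells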
Settings: 1 h; series mostly up to 50 µM; activity change, negative = inhibition: at the top concentration

| Structure (SMILES) | activity change, negative = inhibition [%] |
| --- | --- |
| O=c1c2cc3c(cc2[nH]c(=S)n1CCN1CCOCC1)OCO3 | 13.2 |
| Cc1cccc(Nc2nc(-c3ccc(F)cc3)cs2)n1 | 17.6 |
| CCC1C(=O)NCCN1C(=O)CCc1nnc(CCc2ccc(OC)cc2)o1 (stereo unspecified) | 15.2 |
| O=C(CCC(=O)N1CCN(c2ccccc2F)CC1)N1CCN(c2ccccc2)CC1 | -7.56 |
| COc1ccc(-n2c(=S)[nH]c3c(sc(=S)n3-c3ccccc3)c2=O)c(OC)c1 | 29.8 |
| O=C(Cc1ccccc1)NN=C1CCCC1 | 6.19 |
| O=C(NCC1CCCO1)c1cn(-c2ccccc2)nc1-c1ccc(F)cc1 (stereo unspecified) | 14.8 |
| C=CCNC(=O)CC1Nc2c3ccccc3nc(=S)n2C1=O (stereo unspecified) | 12.5 |
| CC(NS(=O)(=O)c1ccc(Cl)c(Cl)c1)C(=O)OCC(=O)Nc1ccc2c(c1)OCO2 (stereo unspecified) | 1.21 |
| CSc1ccccc1NC(=O)c1ccccc1 | 8.04 |
| Cc1nc(N)c(CC(Br)CBr)c(Cl)n1 (stereo unspecified) | 5.44 |
| COC(=O)CN1C(=O)N/C(=C/c2cc(Cl)c(OC)c(OC)c2)C1=O | -0.528 |
| CN=c1scc(C)n1/N=C/c1cc(Br)c(O)c(Br)c1 | 12.3 |
| CC(=O)N1CCN(c2ccc(NC(=O)c3cccc(Cl)c3Cl)cc2)CC1 | 11.3 |
| N#Cc1ccc(CC(=O)c2ccccc2)[nH]c1=O | 4.17 |
| O=C(NCc1cccnc1)/C(=C/c1ccc(-c2cccc(C(F)(F)F)c2)o1)NC(=O)c1ccccc1 | 8.73 |
| Cc1ccc(SCC(=O)NCc2ccc(F)cc2)cc1 | 10.2 |
| CCCNC(=O)C(=O)NCC1CCCN1CC (stereo unspecified) | -64.5 |

| Structure (SMILES) | activity change, negative = inhibition [%] |
| --- | --- |
| O=C(CN(Cc1ccccc1)S(=O)(=O)c1ccc(F)cc1)NCCC1=CCCCC1 | 28.8 |
| O=C(O)c1ccc(S(=O)(=O)c2ccc3c(c2)C(=O)N(c2ccccc2[N+](=O)[O-])C3=O)cc1 | -12.8 |
| Cc1ccc(S(=O)(=O)N2CCN(C(=O)c3cc(=O)c4ccccc4o3)CC2)cc1 | -30.3 |
| O=C(/C=C/c1cccs1)Nc1scc(-c2ccccc2)c1C(=O)O | -23.1 |
| O=C(COC(=O)c1ccccc1C(=O)N1CCN(c2ccccc2)CC1)NCc1ccccc1 | -4.35 |
| CC(C)OC(=O)C1CC(C)(O)C(=O)C(C(=O)OC(C)C)C1c1ccc([N+](=O)[O-])cc1 (stereo unspecified) | -42 |
| CC(CCCC(C)(C)O)NC(=O)c1ccc(OC2CCN(C(=O)C3CC3)CC2)cc1 (stereo unspecified) | 7.11 |
| CS(=O)(=O)c1ccc(Cl)c(NC(=O)COC(=O)c2c(Cl)cccc2Cl)c1 | -13.4 |
| Cc1ccc(S(=O)(=O)N2CCN(C(=O)c3ccccn3)CC2)cc1 | 13.7 |
| COc1ccc(OC)c(S(=O)(=O)NCCCn2ccnc2)c1 | -6.91 |
| Cc1cccc(C(=O)Nc2ccc(C(=O)/C=C/c3ccncc3)cc2)c1 | 21.8 |
| COc1ccc(C(=O)c2ccc(C)cc2)c(OC)c1OC | 6.19 |
| O=C(Nc1ccccc1Cl)Nc1cccnc1Cl | -19.9 |
| Cc1cc(C)c2nc(-c3ccncc3)cc(C(=O)N3CCN(Cc4ccccc4Cl)CC3)c2c1 | -33.1 |
| CCN(CC)S(=O)(=O)c1cc(C(=O)Oc2ccccc2OC)ccc1OC | 14.1 |
| CCN(CC)S(=O)(=O)c1ccc(/C=C/C(=O)OCC(=O)N(C)C)cc1 | -4.78 |
| Cc1ccc(C(C)NC(=O)Cc2cccs2)c(C)c1 (stereo unspecified) | 2.57 |
| CN(C)c1ccc(C(=O)OCC(=O)NC2CCCCCC2)cc1 | 9.33 |
